This note sets out measurements from PubChem BioAssay (NCATS).

Inconclusive results are not listed. Where a call stands in place of a potency, no number is given. Active and inactive are the calls of the source. Calls follow the shape of the dose curve; as a rule, active = well fitted inhibition curve with a large enough effect; inconclusive = small, poorly fitted or top-dose-only effect; inactive = no such curve, though single readings can be large or run the other way.
Potency is read from the fitted curve at half-maximal effect.

The assay deals with Rap guanine nucleotide exchange factor 4 (Homo sapiens) (UniProt Q8WZA2). In words: Confirmatory qHTS for antagonist of cAMP-regulated guanine nucleotide exchange factor 4 (EPAC2) (AID 1645885). Also: nearly all actives have a fitted effect of over 25% in size. The conditions noted are these: EPAC2 Rap1B-BODIPY-GDP exchange fluorescence, biochemical; series mostly up to 12.7 µM. A general note: In qHTS, concentration-response curves come from the screen itself.
Sequence of Rap guanine nucleotide exchange factor 4 (Homo sapiens) (Q8WZA2 whole entry, looked up): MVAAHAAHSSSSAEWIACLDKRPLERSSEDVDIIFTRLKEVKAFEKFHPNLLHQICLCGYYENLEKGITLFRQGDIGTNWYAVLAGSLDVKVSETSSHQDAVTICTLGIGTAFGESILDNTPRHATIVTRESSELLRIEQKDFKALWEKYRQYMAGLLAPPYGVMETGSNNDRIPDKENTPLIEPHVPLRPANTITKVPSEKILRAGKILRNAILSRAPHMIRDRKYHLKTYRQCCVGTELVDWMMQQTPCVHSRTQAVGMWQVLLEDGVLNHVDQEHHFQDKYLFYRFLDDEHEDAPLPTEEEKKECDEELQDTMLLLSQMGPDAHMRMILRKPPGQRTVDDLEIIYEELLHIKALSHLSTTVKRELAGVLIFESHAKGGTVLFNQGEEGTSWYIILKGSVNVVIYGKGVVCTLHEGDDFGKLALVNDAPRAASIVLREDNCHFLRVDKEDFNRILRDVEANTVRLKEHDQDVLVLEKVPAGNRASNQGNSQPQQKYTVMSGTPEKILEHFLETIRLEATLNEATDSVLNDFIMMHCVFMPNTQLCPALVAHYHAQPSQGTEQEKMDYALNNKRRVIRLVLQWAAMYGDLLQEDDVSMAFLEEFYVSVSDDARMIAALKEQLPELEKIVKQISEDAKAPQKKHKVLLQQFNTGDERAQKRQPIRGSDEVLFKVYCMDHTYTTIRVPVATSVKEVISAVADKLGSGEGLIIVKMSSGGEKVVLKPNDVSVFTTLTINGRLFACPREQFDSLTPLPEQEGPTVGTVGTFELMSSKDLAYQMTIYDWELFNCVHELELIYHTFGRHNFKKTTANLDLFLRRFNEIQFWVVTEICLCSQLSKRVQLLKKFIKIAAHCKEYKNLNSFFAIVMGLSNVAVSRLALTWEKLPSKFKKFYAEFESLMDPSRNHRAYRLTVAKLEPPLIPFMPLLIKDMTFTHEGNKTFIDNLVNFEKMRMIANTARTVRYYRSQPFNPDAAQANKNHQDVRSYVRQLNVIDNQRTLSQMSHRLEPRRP
Take `Cc1ccc(C(=O)Nc2cccc(-c3ccc(N4CCOCC4)nn3)c2)cc1C`: the Potency entry was “inactive”.
In the case of `COc1ccc2ccc(C(C)(C(C)=O)C(=O)OC(C)C)cc2c1` (configuration not stated), the Potency result was “inactive”.
As to `N=C1/C(=C\c2ccc(-c3cccc(Cl)c3)o2)C(=O)N=C2SC=C(c3ccccc3)N12`, the Potency entry was “inactive”.
`CC(=O)C(=Cc1ccc(Cl)cc1)C(=O)c1ccccc1`: the Potency result was “inactive”.
Still for that read-out and setting: under `OC(c1ccc(F)c(F)c1)c1nc(-c2csc3ccccc23)cs1` (configuration not stated) stands “inactive”.
As to `COc1ccccc1C(C(=O)c1ccccc1)c1ccc(O)cc1` (configuration not stated), the Potency entry was “inactive”.
Still for that read-out and setting: under `CCOc1cc(CNCCSc2nnnn2C)ccc1OCc1ccc(Cl)cc1Cl` stands 4.26 µM (active); under `CCc1nc(Oc2cccc(F)c2)c2oc3ccccc3c2n1`, “inactive”.
On to `COc1ccc(OCc2nc3ccccc3n2C(C)c2ccccc2)cc1` (configuration not stated), for which the Potency result is “inactive”.
Take `CC(C)N(Cc1ccccc1)C(=O)c1nc(-c2ccc(Cl)cc2)n2c1CCCCC2`: the outcome was “inactive [at 12.7 µM]”.
As for `O=C1/C(=C/c2cccs2)COc2ccccc21`, the Potency entry was “inactive”.
In the case of `Cc1ccc(Cl)cc1N1CCN(C(=O)c2ccc(C)c(-n3c(C)nc4cccnc43)c2)CC1`, the outcome was “inactive [at 12.7 µM]”.
In the case of `CN1CCN(c2cc(N3CCN(C(=O)c4ccco4)CC3)c3c4c(onc24)-c2ccccc2C3=O)CC1`, the Potency entry was “inactive”.
On to `O=C1NC(=O)C(=Cc2ccccc2[N+](=O)[O-])S1`, for which the Potency entry was “inactive”.
On to `CCCN1CCN(c2ncnc3sc(C(=O)Nc4ccc(OC(F)(F)F)cc4)c(C)c23)CC1`, for which the Potency result was “inactive”.
With `CCOC(=O)C1=C(C)NC(C)=C(C(=O)OCC)C1c1cccc([N+](=O)[O-])c1`, the Potency result is “inactive”.
As to `OCCCNc1ncnc2oc(-c3ccccc3)c(-c3ccccc3)c12`, the Potency entry is “inactive”.
